This is a sample that favours compounds with a hit; in the whole collection about 2.3% have one here.
TPT1 inhibitor = inhibitors of Candida albicans tRNA 2'-phosphotransferase TPT1; recombinant caTPT1, FP RNA substrate dephosphorylation; inhibition, % at 5 µM; 300,000 tested, 0.81% active;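 active = inhibition above the mean of all tested compounds plus 3 SD, set per screening campaign, cut at about 24% in these data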;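 note: plate controls were DMSO alone for no effect and ferristatin control at 100 nM for full effect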
IDE cell inh = inhibits human insulin-degrading enzyme in HEK cells; FAbetaB cleavage, fluorescence polarization; 320,000 tested, 0.41% active; inhibition, % at 5.59 µM;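 active = percent inhibition above the average of all tested compounds plus 3 SD, set per screening campaign, cut at about 16% in these data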;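 note: IDE supplied by intact live HEK cells; FP after avidin binding of uncleaved biotin substrate so inhibition keeps polarization high; 0% = DMSO wells and 100% = 60 µM reference IDE inhibitor Ii1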
Rpn11 inh = inhibitors of human proteasome Rpn11; AID 588493; human 26S proteasome, Ub4-pepOG fluorescence polarization; 20S core pre-blocked with epoxomicin; inhibition, % at 20 µM; 360,000 tested, 0.59% active; O00487;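 active = inhibition at 20 µM, scaled to each plate's controls, above about 33%, limit read from the data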
Target sequence (O00487 whole entry, looked up): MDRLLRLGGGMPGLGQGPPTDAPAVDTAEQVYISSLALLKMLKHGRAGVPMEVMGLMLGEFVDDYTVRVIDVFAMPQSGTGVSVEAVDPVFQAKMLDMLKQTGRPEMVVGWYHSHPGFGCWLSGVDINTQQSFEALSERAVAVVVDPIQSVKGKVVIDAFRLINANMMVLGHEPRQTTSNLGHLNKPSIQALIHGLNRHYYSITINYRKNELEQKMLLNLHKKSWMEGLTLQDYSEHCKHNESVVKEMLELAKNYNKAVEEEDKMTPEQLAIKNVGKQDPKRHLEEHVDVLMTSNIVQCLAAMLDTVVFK
IDE cell activ = IDE (human) activation, cell-based. P14735. HEK cells, FAbeta-B cleavage, fluorescence polarization; 0% vehicle, 100% cell-free pure enzyme wells. activation, % at 5.96 µM. 340,000 tested, 0.073% active. AID 493087;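 active = activation above the mean of all tested compounds plus 3 SD, set per screening campaign, cut at about 17% in these data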
Rin1 Abl inh = inhibitors of human Rin1-Abl protein interaction | 360,000 tested, 0.4% active | inhibition, % at 7.35 µM | TR-FRET Rin1/Abl binding, biochemical; in the data active = inhibition above about 5%, passing the limit was not always enough
Calb FLC = affects C. albicans growth with fluconazole; growth inhibition, % (concentration not given with the values); C. albicans CaCi-2 (fluconazole-resistant clinical isolate) + fluconazole, Alamar Blue growth, 48 h; 300,000 tested, 0.57% active; AID 1979;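 active = growth inhibition above about 58% in most replicates, limit read from the data, passing the limit was not always enough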;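 note: all wells also contain fluconazole at 8 µg/ml as a sub-toxic cotreatment; 0% = median of DMSO wells and 100% = median of geldanamycin control wells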
TPT1 inh confirm = TPT1 (C. albicans) inhibition, confirmation | shares compounds with TPT1 inhibitor | recombinant caTPT1, fluorescence polarization, RNase T1 coupled | inhibition, % at 5 µM | 2,400 tested, 74% active | AID 2149;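 active = inhibition above the primary screen limit, the mean inhibition of all tested compounds plus 3 SD, cut at about 25% in these data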
RNase T1 counter = blocks Aspergillus oryzae RNase T1, a TPT1 counter-screen; inhibition, % at 5 µM; 2,400 tested, 83% active; shares compounds with TPT1 inhibitor; RNase T1 cleavage, fluorescence polarization, 1536-well; AID 2153;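 active = inhibition above the solvent-only control well mean plus 3 SD, limit set per screening run, cut at about 23% in these data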;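 note: plate controls were DMSO wells with enzyme for no effect and wells without RNase T1 for full effect; inhibitors block cleavage so intact labeled substrate keeps polarization high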
Target sequence (P00651 whole entry, looked up): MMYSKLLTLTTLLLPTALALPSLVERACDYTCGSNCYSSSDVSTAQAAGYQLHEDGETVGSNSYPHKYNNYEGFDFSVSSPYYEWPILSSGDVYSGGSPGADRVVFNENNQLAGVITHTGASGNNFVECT
* = called active by the depositor; . = no result given.

SMILES	TPT1 inhibitor	IDE cell inh	Rpn11 inh	IDE cell activ	Rin1 Abl inh	Calb FLC	TPT1 inh confirm	RNase T1 counter
Cc1cccc2c1NC(=O)/C2=C\C(=O)c1cccs1	1	7	0	-11	-5	22	.	.
CCCc1ccc2oc(C(=O)NCc3nnc(C)o3)c(C)c2c1	.	.	1	0	-5	8	.	.
Cc1nn(-c2ccccc2)c(C)c1/C=N/NC(=O)c1ccccc1O	.	.	-3	4	1	-6	.	.
COc1ccc(C2=NN(c3nc(-c4ccc(CNC(C)=O)cc4)cs3)C(c3ccco3)C2)cc1 (configuration not stated)	31*	-1	35	-1	1	11	11	16
N#CC1=C(N)OC2=C(CC/C2=C\c2ccccc2)C1c1ccccc1 (configuration not stated)	83*	13	.	-30	0	26	85*	88*
CN1CCc2c(sc3nc(SCC(=O)NCc4ccco4)n(-c4ccccc4)c(=O)c23)C1	30*	5	.	-3	0	18	38*	51*
COc1ccccc1-n1cc([C@@H]2C[C@H]3CN(c4ccccc4)C(=O)[C@]34CCCN24)cn1	60*	11	.	.	-4	-4	47*	61*
COc1ccc(CCNC(=O)CNCCc2ccc(F)cc2)cc1	-6	-1	15	0	2	-3	.	.
Oc1c(C=NCc2ccc(F)cc2)[nH]c2ccc(Br)c(Cl)c12	54*	5	.	.	.	13	97*	104*
CC(=O)Nc1ccc(N2Cc3ccccc3C2)cc1	5	7	13	5	0	16	.	.
CCOc1ccc(N(CC(=O)N/N=C(\C)c2cccc(NC(C)=O)c2)S(=O)(=O)c2ccccc2)cc1	-2	-5	4	3	5	0	.	.
CCOc1cc(/C=C2\N=C(SC(C)C(N)=O)N(c3ccc(OC(F)F)cc3)C2=O)ccc1O (configuration not stated)	101*	108*	.	-100	-1	14	117*	113*
CCOC(=O)Cc1cc(=O)n(-c2nc3ccccc3s2)[nH]1	28*	5	24	2	2	1	14	24*
CC1(C(=O)Nc2cccc3cccnc23)CCN1Cc1cccc2c1OCO2 (configuration not stated)	.	.	-1	.	-1	.	.	.
CN(C)S(=O)(=O)N1CCN(c2ccnc3cc(Cl)ccc23)CC1	-1	11	0	-19	-4	24	.	.
O=C(COC(=O)c1ccc[nH]c1=O)NCCCc1ccccc1	.	-4	-3	4	1	.	.	.
CN(C)c1ccc(/C=N/N(CCC#N)C2=NS(=O)(=O)c3ccccc32)cc1	27*	-2	.	0	-4	-4	8	17
CCC1(c2ccc(F)cc2)NC(=O)N(CC(=O)Nc2cccc(S(=O)(=O)N3CCOCC3)c2)C1=O (configuration not stated)	.	.	-2	1	3	.	.	.
Clc1ccc(Cn2c(/C=C/c3ccco3)nc3ccccc32)cc1	29*	2	.	0	-2	-11	34*	46*
O=C(Nc1ccc(S(=O)(=O)Nc2ncccn2)cc1)c1cccnc1	-1	5	-10	5	0	6	.	.
CC(C)c1ccc(/C=C2\Oc3c(ccc(O)c3CN3CCN(C)CC3)C2=O)cc1	37*	7	12	0	-2	.	40*	51*
Cc1ccc(N2C(=O)CS/C2=C(\C(Cl)=C(Cl)Cl)[N+](=O)[O-])cc1	93*	-6	37	-5	-1	-4	43*	51*
CCC(Sc1nc2ccncc2[nH]1)C(=O)Nc1ccc(C)c(Cl)c1 (configuration not stated)	2	0	-2	-2	3	27	.	.
CC(=O)Nc1ccc(CNc2nc(NCc3cccs3)nc3ccsc23)cc1	.	.	2	.	-2	.	.	.
O=C(/C=C/N1CCOCC1)c1cc2ccccc2o1	26*	2	2	-1	-2	-2	3	9
SMILES	TPT1 inhibitor	IDE cell inh	Rpn11 inh	IDE cell activ	Rin1 Abl inh	Calb FLC	TPT1 inh confirm	RNase T1 counter
CNC(=O)NC(=O)CSc1ccc(S(=O)(=O)N2CCOCC2)cn1	.	-2	-2	10	0	.	.	.
O=C(/C=C/c1ccc([N+](=O)[O-])cc1)/C=C/c1ccco1	27*	5	6	2	5	2	24	31*
COc1ccccc1COC(=O)N/C=C/c1ccco1	42*	2	29	2	1	-13	20	25*
CC1(C(=O)Nc2ccc(Cl)c(C(F)(F)F)c2)Cc2c(-c3ccc(C(N)=O)cc3)ccnc2O1 (configuration not stated)	.	.	3	.	4	.	.	.
CCOc1ccc(OCCOC(=O)CNC(=O)c2ccc(Cl)cc2Cl)cc1	-8	11	-2	3	5	-1	.	.
CC(=N)c1c(O)c2ccccc2oc1=O	27*	6	-4	-1	-1	1	4	5
COc1ccc2c(-c3ccccc3)cc(SCC(N)=O)nc2c1	35*	-5	.	2	-4	22	39*	50*
CSc1ccc(CNC(=O)C2(C)CCCN(C(C)=O)C2)cc1 (configuration not stated)	.	.	-1	.	-2	.	.	.
O=[N+]([O-])c1cccc(C2NCC(c3ccccc3Cl)c3c2[nH]c2ccccc32)c1 (configuration not stated)	131*	13	3	6	3	-5	10	13
COc1ccc(/C=C/C=C2\N=C(SC)SC2=O)cc1	43*	3	2	-8	-1	2	46*	56*
N#CCSc1nc2cc(C(=O)N3CCCC3)ccc2c(=O)n1Cc1ccccc1	3	4	-26	-8	-3	-11	.	.
Oc1ccc(N=Nc2ccc3c(c2)OCCO3)c(O)c1	3	-1	9	-2	-1	3	.	.
CCn1cc(S(=O)(=O)N2CCN(Cc3ccc(F)cc3)CC2)cn1	-1	-5	0	2	4	-5	.	.
COc1ccc(OC)c(/C=C2\Oc3cc(OCC(=O)N4CCC[C@H]4C(=O)O)ccc3C2=O)c1	16	8	5	-1	-4	3	.	.
O=C1CSc2ccc(S(=O)(=O)N3CCN(c4ccccc4F)CC3)cc2N1	28*	1	-2	3	2	15	3	10
CC(=O)N(\C=C/C=C/C=C1\Sc2ccccc2C1=O)c1ccccc1	58*	10	18	-6	1	4	84*	94*
COc1ccc(CNC(=O)/C=C/c2cc([N+](=O)[O-])ccc2OC(F)F)cc1OC	37*	1	-1	9	-3	-13	7	8

Screening data deposited in PubChem BioAssay by several laboratories.
